Several values for one entry are separate records, joined by “and”; a condition that tells them apart may be missing. Equal entries are not always repeated. Screen size: about 5,500 compounds; about 2,000 (36%) were called active. Roughly 18% stayed inconclusive and do not appear here. No stated cut-off is given here; in the data, active means normalized growth mostly below about 0.91 (no sharp cut-off); inconclusive means no clear call, values can overlap the other calls; inactive means mostly above about 0.92. The list shows a part of the results.
Test: chemical genetic growth profiling, strain panel (AID 1159580);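 further: tested at 20 µM; growth read once vehicle control cultures reached saturation at 30 °C; 1 = growth at the plate median or of vehicle wells; lower values mean less growth of the strain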
Conditions: S. cerevisiae deletion strains, growth OD

Measured: normalized growth

Cc1cc(C(C)(C)C)c(O)c(C)c1CC1=NCCN1
inactive: locus YAL013W, strain DEP1, hits give low values 0.986 and 1.02 | locus YAL021C, strain ccr4, hits give low values 1.01 | locus YAL026C, strain drs2, hits give low values 1 | locus YAL030W, strain snc1, hits give low values 1.01 | locus YAL040C, strain CLN3, hits give low values 1.01 | locus YBL061C, strain skt5, hits give low values 1.02 | locus YBR009C, strain hhf1, hits give low values 1.01 | locus YBR021W, strain FUR4, hits give low values 1 | locus YBR023C, strain chs3, hits give low values 1.02 | locus YBR171W, strain sec66, hits give low values 1.02 | locus YBR229C, strain ROT2, hits give low values 1 | locus YBR231C, strain swc5, hits give low values 0.998 | locus YBR279W, strain paf1, hits give low values 0.993 | locus YCL011C, strain gbp2, hits give low values 1.01 | locus YCL016C, strain dcc1, hits give low values 1.02 | locus YCL029C, strain bik1, hits give low values 1.02 | locus YCL061C, strain MRC1 (second series), hits give low values 1 | locus YCL061C, strain MRC1, hits give low values 1.01 | locus YCL069W, strain vba3, hits give low values 1 | locus YCR088W, strain abp1, hits give low values 1 | locus YDL005C, strain med2, hits give low values 0.998 | locus YDL035C, strain GPR1, hits give low values 1 | locus YDL040C, strain nat1, hits give low values 1 | locus YDL074C, strain BRE1, hits give low values 0.98 | locus YDL101C, strain DUN1, hits give low values 1 | locus YDL134C, strain PPH21, hits give low values 0.997 | locus YDL185W, strain tfp1, hits give low values 1.01 | locus YDL192W, strain arf1, hits give low values 1.02 | locus YDR001C, strain nth1, hits give low values 0.993 | locus YDR069C, strain doa4, hits give low values 1.01 | locus YDR101C, strain arx1, hits give low values 0.993 | locus YDR137W, strain rgp1, hits give low values 1.06 | locus YDR150W, strain NUM1, hits give low values 1 | locus YDR159W, strain sac3, hits give low values 0.991 | locus YDR162C, strain NBP2, hits give low values 0.991 | locus YDR195W, strain ref2 0.99 | locus YDR297W, strain sur2, hits give low values 1 | locus YDR318W, strain mcm21, hits give low values 1.01 | locus YDR334W, strain swr1, hits give low values 1.01 | locus YDR335W, strain msn5, hits give low values 1 | locus YDR363W, strain ESC2, hits give low values 1.01 | locus YDR388W, hits give low values 1 | locus YDR392W, strain spt3, hits give low values 0.954 | locus YDR502C, strain sam2, hits give low values 1 | locus YEL003W, strain gim4, hits give low values 0.981 | locus YEL037C, strain rad23, hits give low values 1 | locus YEL061C, strain CIN8 (second series), hits give low values 0.998 | locus YEL061C, strain CIN8, hits give low values 0.997 | locus YER002W, strain NOP16, hits give low values 0.998 | locus YER015W, strain faa2, hits give low values 0.998 | locus YER016W, strain bim1, hits give low values 1 | locus YER110C, hits give low values 1.02 | locus YER111C, strain swi4, hits give low values 1 | locus YER155C, strain BEM2 (second series), hits give low values 0.991 | locus YER155C, strain BEM2, hits give low values 0.996 | locus YER167W, strain BCK2, hits give low values 0.998 | locus YFR010W, strain ubp6, hits give low values 0.999 | locus YGL078C, strain dbp3, hits give low values 1.01 | locus YGL086W, strain mad1, hits give low values 1 | locus YGL167C, strain pmr1, hits give low values 1 | locus YGL173C, strain kem1, hits give low values 1.01 | locus YGL227W, strain vid30, hits give low values 1 | locus YGL240W, strain doc1, hits give low values 0.992 | locus YGL248W, strain PDE1, hits give low values 1 | locus YGL253W, strain hxk2, hits give low values 1.01 | locus YGR078C, strain PAC10, hits give low values 1 and 0.998 | locus YGR135W, strain pre9, hits give low values 1.01 | locus YGR229C, strain SMI1, hits give low values 1.01 | locus YGR252W, strain gcn5, hits give low values 0.967 | locus YHR013C, strain ard1, hits give low values 1.01 | locus YHR027C, strain rpn1, hits give low values 1.02 | locus YHR030C, strain SLT2, hits give low values 0.998 and 0.968 | locus YHR079C, strain IRE1 (second series), hits give low values 1.01 | locus YHR079C, strain IRE1, hits give low values 0.977 | locus YHR094C, strain hxt1, hits give low values 0.994 | locus YHR129C, strain ARP1, hits give low values 1.01 | locus YHR142W, strain chs7, hits give low values 0.997 | locus YHR200W, strain rpn10, hits give low values 0.994 | locus YIL066C, strain RNR3, hits give low values 1 | locus YIL073C, strain SPO22, hits give low values 1.04 | locus YIL125W, strain kgd1, hits give low values 1 | locus YIR030C, strain dcg1, hits give low values 1.01 | locus YJL092W, strain hpr5, hits give low values 1.01 | locus YJL095W, strain BCK1 (second series), hits give low values 1.01 | locus YJL095W, strain BCK1, hits give low values 1 and 0.981 | locus YJL115W, strain asf1, hits give low values 1 | locus YJL129C, strain trk1, hits give low values 0.993 | locus YJL134W, strain LCB3, hits give low values 0.997 | locus YJL154C, strain vps35, hits give low values 1 | locus YJL164C, strain tpk1, hits give low values 1 | locus YJL166W, strain qcr8, hits give low values 1.01 | locus YJL168C, strain set2, hits give low values 1.01 | locus YJL187C, strain SWE1 (second series), hits give low values 1 | locus YJL187C, strain SWE1, hits give low values 1 | locus YJR043C, strain POL32, hits give low values 0.982

From PubChem BioAssay AID1159580 (chemical genetic matrix, 2015)
